# Screening results from PubChem.
# Only some compounds are listed: those with a hit (about 8.2% of all), similar ones and a draw of the others.
# ELG1 repair inh = ELG1-dependent DNA repair inhibition. HEK293T ELG1-luciferase reporter, luminescence, 16 h; DNA damage induced by 5-fluorouridine. 330,000 tested, 2.3% active. Potency, µM (highest dose often 46.1 µM), without a hit: at the top dose activity change, negative = inhibition, hits mostly inhibitors; note: % is set by controls: 0 for no effect and ±100 for the full control effect; nearly all actives have a fitted effect of over 55% in size
#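 5-Fluorouridine DNA damage + compound/DMSO, 2,000 cells/well, 16 h, 37 °C/5% CO2. ONE-Glo, 30 min RT, luminescence. Readout = decrease in reporter signal.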
# SW480 rerep = induces DNA re-replication in SW480 colon adenocarcinoma cells; Potency, µM (highest dose often 46.1 µM), for inactives: at the top dose re-replication activation, most hits filed as activators; AID 624297; 340,000 tested, 1.8% active; SW480 DNA re-replication, Hoechst DNA content imaging, 48 h; note: % of control where 0% means no effect; nearly all actives have a fitted effect of over 55% in size
#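 Cells (250 per well) received 23 nL compound or DMSO by pin tool and were kept 48 hr at 37 C, 5% CO2. Nuclei were then stained with Hoechst for 40 min and scanned for DNA content.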
# KB-3-1 cytotox = KB-3-1 parental cell cytotoxicity; AID 1347075; Potency, µM (series often up to 46.1 µM), actives largely listed as cytotoxic; KB-3-1 viability, CellTiter-Glo ATP luminescence, 72 h; 400,000 tested, 1.4% active; note: % is set by controls: 0 for no effect and ±100 for the full control effect; nearly all actives have a fitted effect of over 60% in size
#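 KB-3-1 parental drug-naive adenocarcinoma cells in DMEM/10% FBS, incubated 72 h at 37 C with pin-transferred compounds across a concentration series. Viability by CellTiter-Glo luminescence; concentration-response curves fitted after normalization.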
# KB-V1 cytotox = KB-V1 MDR subline cytotoxicity; AID 1347076; KB-V1 MDR cells viability, CellTiter-Glo, 72 h; 400,000 tested, 3.4% active; Potency, µM (series often up to 46.1 µM), hits mostly cytotoxic; note: % is set by controls: 0 for no effect and ±100 for the full control effect; nearly all actives have a fitted effect of over 60% in size
#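 KB-V1 cells (P-gp-expressing MDR subline of KB-3-1) in phenol-red-free DMEM with 10% FBS were exposed to library compounds over a concentration series for 72 h at 37 degrees C. Viability read by CellTiter-Glo luminescence; concentration-effect curves fitted after normalization.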
# MCF10A rerep = induces DNA re-replication in MCF 10a normal breast cells | MCF 10A DNA re-replication, Hoechst nuclear intensity, 48 h | Potency, µM (highest dose often 46.1 µM), for inactives: at the highest dose activity, positive = re-replication, most hits filed as activators | 350,000 tested, 2.9% active; note: % of control where 0% means no effect; nearly all actives have a fitted effect of over 50% in size
# Starred values were filed as active, the others as inactive; i = inactive; ? = inconclusive; . = no result shown; [ ] = remark or other dose. Calls come from the whole dose curve; as a rule, active = well fitted curve in the direction sought with a large enough effect; inconclusive = small, poorly fitted or top-dose-only effect, or another doubt; inactive = no such curve, though single readings can be large; an effect the other way counts as inactive or inconclusive. Potency is the fitted concentration of half-maximal effect.
SMILES,ELG1 repair inh,SW480 rerep,KB-3-1 cytotox,KB-V1 cytotox,MCF10A rerep
CCn1c(SCc2cccc(C)c2)nnc1-c1ccccc1,5.9%,-1.3%,i,14.6µM*,13.9%
Cc1ccc2c(c1)C(C)CC(C)(C)N2C(=O)NC1CCCCC1 (stereo not drawn),?,-2.9%,i,i,0.0%
O=C(NN=C(Cc1ccccc1)Cc1ccccc1)c1ccc(F)cc1,17.8%,1.1%,i,i,3.3%
C[C@H]1O[C@@H](n2cc(F)c(=O)[nH]c2=O)[C@H](O)[C@@H]1O,-7.5%,12.6%,i,i,-28.7%
CC1CC(C)CN(S(=O)(=O)N2CCCC(C(=O)NC(C)c3ccccc3)C2)C1 (stereo not drawn),-0.6%,59.3%,i,i,4.0%
O=C(OCC(=O)N1CCc2ccccc21)c1ccccc1,?,1.0%,i,i,9.5%
CN1CCN(c2ccccc2NC(=O)c2ccc(-c3cccc([N+](=O)[O-])c3)o2)CC1,?,?,i,i,?
O=[N+]([O-])c1ccc(/C=C2\CCC(C3=CCCC3)=C2N2CCOCC2)cc1,?,?,i,?,23.1µM*
Cc1cccc(OCCN2C(=O)C(=O)c3cc(C)ccc32)c1,-10.7%,?,?,?,18.4µM*
COc1ccccc1/C=C/c1ccc2ccccc2n1,.,.,i,i,.
Cc1ccc2c(c1)[nH]c1c(N3CCN(Cc4ccccc4)CC3)ncnc12,18.4µM*,?,?,?,?
Cc1ccc(NC(=O)C(OC(=O)c2ccc(O)cc2)c2ccccc2)cc1Cl (stereo not drawn),?,5.1%,i,i,25.9µM*
CC(C)CN(CCNC(=O)c1cn(C)c2ccc(S(=O)(=O)N3CCCCCC3)cc2c1=O)CC(C)C,.,.,i,i,.
CN1C(=O)/C(=C/c2cccc(Cl)c2)Sc2ccc(C(=O)N3CCOCC3)cc21,?,?,i,i,20.6µM*
CCCCCCSc1ccc([C@H]2N[C@@](Cc3ccccc3)(C(=O)OC)[C@H]3C(=O)N(CC)C(=O)[C@@H]23)cc1,-2.9%,-5.4%,?,?,-14.5%
O=C(NCCN1CCOCC1)c1ccc2c(c1)N(Cc1cccc(F)c1)C(=O)c1ccccc1S2,?,-14.3%,i,i,11.0%
Cc1ccc(C(=O)Nc2cc(C(C)C)c(O)c(C(C)C)c2)cc1,?,-0.9%,?,16.4µM*,-2.0%
CN(C)S(=O)(=O)c1cccc(-c2cn3cc(Cl)ccc3n2)c1,-16.2%,-1.8%,i,16.4µM*,-5.5%
COCCCNc1ccn2nc(-c3ccc(OCc4ccccc4)cc3)cc2n1,.,.,i,i,.
Cc1nn2cc(-c3cccc(Cl)c3)cnc2c1Cl,?,6.51µM*,13µM*,5.8µM*,9.2µM*
CCCCC(=O)Nc1ccc(NC(=O)c2ccccc2OC)cn1,18.4µM*,-0.7%,i,i,?
c1ccc(CNc2ncnc3c2oc2ccccc23)nc1,?,-0.4%,i,20.6µM*,6.2%
O=c1cc(-c2ccccc2)c2cc(Cl)c3c(c2o1)CN(Cc1ccccc1)CO3,.,.,i,i,.
CCOC(=O)c1c(NC(=S)N2CCCCC2)sc2c1CCN(C(=O)OCC)C2,?,-44.3%,i,i,20.6µM*
C(=C\c1c[nH]c2ccccc12)/c1ccnc2ccccc12,.,.,i,i,.
SMILES,ELG1 repair inh,SW480 rerep,KB-3-1 cytotox,KB-V1 cytotox,MCF10A rerep
C=CCNC(=S)Nc1sc2c(c1C(=O)OCC)CC(C(C)C)OC2 (stereo not drawn),?,?,i,?,11.6µM*
CC(C)(C)NC(=O)NC(=O)CN1CCN(Cc2ccccc2)CC1,-4.9%,-42.0%,i,i,1.8%
NC(=O)c1cc(S(=O)(=O)N2CCOCC2)cs1,18.5%,2.3%,i,i,-5.3%
CC(=O)c1c(C)[nH]c(C(=O)Nc2cccc(S(=O)(=O)N(C)C)c2)c1C,?,2.5%,i,i,4.8%
O=C(c1ccc(Cl)cc1)C(CN1CCCCC1)c1ccccc1 (stereo not drawn),?,?,23.1µM*,20.6µM*,?
COc1ccc2nc(NC(=O)C3CCN(S(=O)(=O)c4cccs4)CC3)sc2c1,10.3µM*,11.4%,?,23.1µM*,-1.0%
COC(=O)c1c(NC(=O)C(C)(C)C)sc2c1C(C(=O)OC)CC2 (stereo not drawn),?,-3.3%[9.22 µM],?,20.6µM*,19.9%
Oc1ccccc1Oc1c(F)c(F)nc(N2CCCC2)c1F,18.9%,12.1%,i,i,?
CCNC(=O)C1CCCN1S(=O)(=O)c1ccc(C)cc1 (stereo not drawn),10.6%,0.3%,i,i,20.6µM*
Cc1ccc(NC(=O)c2ccccc2NS(=O)(=O)c2ccc(Cl)s2)cc1S(=O)(=O)N1CCOCC1,23.1µM*,1.9%,i,20.6µM*,7.31µM*
CC(NC(=O)Nc1cccc([N+](=O)[O-])c1)(C(F)(F)F)C(F)(F)F,-24.7%,2.6%,18.4µM*,?,11.9%
O=[N+]([O-])c1cc2c(c([N+](=O)[O-])c1)Nc1ccccc1O2,.,.,23.1µM*,13µM*,.
Cc1ccc2c(c1)C(=O)CC(c1ccc3c(c1)OCCO3)O2 (stereo not drawn),?,19.4%,i,i,16.4µM*
COc1ccc(C(=O)C(CN2CCOCC2)c2ccccc2)cc1F (stereo not drawn),?,?,?,?,11.6µM*
CCN(C[C@H]1N[C@@](C)(C(=O)OC)[C@H]2C(=O)N(C)C(=O)[C@@H]12)C(=O)Nc1ccc(OC)cc1,19.0%,-9.8%,i,i,2.7%
CC1(c2nnc(Cc3ccccc3)o2)CC(c2ccccc2Br)=NO1 (stereo not drawn),-1.7%,-23.0%,i,?,3.5%
Cc1oc2c(c1C(=O)Nc1ccc(Cl)cc1F)C1=NCCN1C=N2,.,.,i,i,.
COc1ccc(NS(=O)(=O)c2cc([N+](=O)[O-])ccc2NN=Cc2ccccc2OCC(=O)O)cc1,25.9%,?,i,i,20.6µM*
COc1ccc(C(=O)N[C@H](C(=O)NCCCn2nc(C)cc2C)C(C)C)cc1,0.0%,1.0%,i,14.6µM*,0.9%
C=CCn1c(SCc2c(C)noc2C)nc2cc(C(=O)O)ccc2c1=O,?,?,?,?,2.91µM*
O=C(c1cccnc1)N1CCc2ccccc2C1,0.2%,13.6%,i,i,-5.8%
COc1ccc(NC(=O)c2ccc(Cl)nc2)cc1S(=O)(=O)N1CCOCC1,?,2.1%,?,i,2.1%
